An excerpt weighted towards active compounds, which were near 0.74% of everything screened.
FEN1 inhibitor = inhibitors of human flap endonuclease 1; Recombinant FEN1 flap cleavage, fluorescence, 15 min; P39748; Potency, µM (doses to about 114 µM), inactives show top-dose activity change, negative = inhibition, actives largely listed as inhibitors; actives 0.35% (n = 390,000); note: nearly all actives have a fitted effect of over 65% in size
Target sequence (P39748 whole entry, looked up): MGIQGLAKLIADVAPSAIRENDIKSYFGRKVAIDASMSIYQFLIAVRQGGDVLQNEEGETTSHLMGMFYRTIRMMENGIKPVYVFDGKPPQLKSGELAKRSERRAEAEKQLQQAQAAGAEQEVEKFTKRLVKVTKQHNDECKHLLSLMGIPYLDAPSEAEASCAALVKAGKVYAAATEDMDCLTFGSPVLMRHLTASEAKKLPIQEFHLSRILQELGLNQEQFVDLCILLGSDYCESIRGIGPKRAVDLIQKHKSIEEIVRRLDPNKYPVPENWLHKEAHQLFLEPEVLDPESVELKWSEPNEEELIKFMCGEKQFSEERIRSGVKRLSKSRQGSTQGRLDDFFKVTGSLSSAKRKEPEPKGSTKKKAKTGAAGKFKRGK
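Nuclease activity of 10 nM FEN1 was measured after 15 min of room-temperature exposure to titrated compounds, by adding 50 nM flap substrate and reading plates at 0 and 15 min.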
APE1 inh = inhibitors of human APE1 endonuclease. recombinant APE1, TAMRA/BHQ-2 abasic DNA cleavage fluorescence. Potency, µM (top dose mostly 65.8 µM), inactives show at the top dose activity change, negative = inhibition, most hits filed as inhibitors. actives 0.35% (n = 350,000);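 note: plate controls were vehicle for no effect and reference inhibitor for full effect; nearly all actives have a fitted effect of over 55% in size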
Target sequence (P27695 whole entry, looked up): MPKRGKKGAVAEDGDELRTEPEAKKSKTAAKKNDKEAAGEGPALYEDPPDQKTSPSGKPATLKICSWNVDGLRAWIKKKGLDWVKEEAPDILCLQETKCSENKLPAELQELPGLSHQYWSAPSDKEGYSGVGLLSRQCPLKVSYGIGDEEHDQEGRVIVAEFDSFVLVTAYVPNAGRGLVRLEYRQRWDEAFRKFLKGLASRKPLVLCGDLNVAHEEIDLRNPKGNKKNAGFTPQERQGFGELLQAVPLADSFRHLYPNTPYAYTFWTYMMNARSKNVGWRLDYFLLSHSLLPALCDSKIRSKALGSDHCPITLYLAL
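Enzyme (0.75 nM final) and test compound are incubated 15 min at room temperature before adding 50 nM quenched THF abasic-site duplex. Cleavage dequenches TAMRA, followed at 525/598 nm over three reads one minute apart.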
PGK inhibitor = inhibitors of T. brucei phosphoglycerate kinase | P07378 | Potency, µM (highest dose often 57.5 µM), for the others: at the top dose activity change, negative = inhibition, most hits filed as inhibitors | actives 0.043% (n = 380,000) | PGK/GAPDH coupled, Kinase-Glo luminescence, 60 min; note: nearly all actives have a fitted effect of over 60% in size
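Luminescent ATP detection (Kinase-Glo Plus) follows a 60-minute room-temperature incubation, with wells lacking PGK as controls. Buffer: 100 mM TEA (pH 7.6), 5 mM MgCl2, 0.01% Tween-20. Coupling enzyme GAPDH (100 nM final) supplies unstable 1,3-BPG in-well.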
RECQ1 helicase = RECQ1 (human) helicase inhibition; AID 2549; P46063; RECQ1 DNA unwinding, red fluorescence kinetic read; Potency, µM (series often up to 57.3 µM), without a hit: at the highest dose activity, negative = inhibition, usual class: inhibitors; actives 0.54% (n = 240,000);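 note: plate controls were vehicle for no effect and no enzyme for full effect; nearly all actives have a fitted effect of over 30% in size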
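50 nM RECQ1T1 preincubated 15 min with compound in Tris pH 8.0 buffer with MgCl2, DTT, Tween-20 and 2.5 ug/ml poly(dI-dC); started with 200 nM TAMRA/BHQ-2 forked duplex and 2 mM ATP. Unwinding read as fluorescence (525/598 nm), two reads 2 h apart.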
BLM inh = Bloom syndrome helicase (human) inhibition | Potency, µM (highest dose often 56.1 µM), without a hit: top-dose activity change, negative = inhibition, usual class: inhibitors | actives 0.2% (n = 350,000) | P54132 | recombinant BLM DNA unwinding, fluorescence dequenching;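 note: plate controls were vehicle for no effect and no enzyme for full effect; nearly all actives have a fitted effect of over 35% in size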
An asterisk follows results filed as active; ! = a repeat was not active; [ ] = another dose, or the depositor's remark. Calls come from the whole dose curve; as a rule, active = well fitted curve in the direction sought with a large enough effect; inconclusive = small, poorly fitted or top-dose-only effect, or another doubt; inactive = no such curve, though single readings can be large; an effect the other way counts as inactive or inconclusive. Unless noted, % is set by controls: 0 for no effect and ±100 for the full control effect; potency is the fitted concentration of half-maximal effect.

For CCc1nnc(NS(=O)(=O)c2ccc(NC(=S)NC(=O)/C=C/c3ccc(OC)cc3)cc2)s1 the results were FEN1 inhibitor 50.1µM*, APE1 inh 2.4%, PGK inhibitor inconclusive, RECQ1 helicase 3.0% and BLM inh inconclusive.
For O=c1cc(-c2cccc(O)c2)oc2c(O)c(O)ccc12 the results were APE1 inh inconclusive, RECQ1 helicase 4.47µM* and BLM inh -0.9%.
For CN(C)/C=C1\SC(=S)N(c2ccc(F)cc2)C1=O the results were FEN1 inhibitor -1.4%, APE1 inh 0.3%, PGK inhibitor -4.1%, RECQ1 helicase inactive and BLM inh 0.1%.
CCOC(=O)Nc1ccc2c(c1)ncn2C1CCCCC1 was read as FEN1 inhibitor 7.0%, APE1 inh 4.9%, PGK inhibitor -11.3%, RECQ1 helicase -2.9% and BLM inh -0.6%.
CCCCCCCCCC[n+]1ccc(/C=C/c2ccc(N(C)C)cc2)c2ccccc21 was read as FEN1 inhibitor 79.4µM*.
For O=C(COC(=O)c1ccc([N+](=O)[O-])s1)Nc1ccc(Cl)cn1 the results were FEN1 inhibitor -2.5%, APE1 inh 12.7%, PGK inhibitor 3.2%, RECQ1 helicase -13.3% and BLM inh -17.8%.
`O=S(=O)(Nc1ccccc1)c1cccc2nsnc12` gave FEN1 inhibitor 9.7%, APE1 inh 7.52µM*, PGK inhibitor -10.2% and BLM inh -12.2%.
CCN1CCN(Cc2cc(=O)oc3ccc(Cl)cc23)CC1 was read as FEN1 inhibitor -0.9%, APE1 inh 2.0%, PGK inhibitor -2.0%, RECQ1 helicase inactive and BLM inh -9.0%.
For O=C(NCc1ccco1)c1cccn2c(=O)c3cc4ccccc4cc3nc12 the results were APE1 inh inconclusive, RECQ1 helicase inconclusive and BLM inh 20µM*.
`COc1ccc(NC(=O)CCCc2ccc(OC)c(C)c2)cc1` gave FEN1 inhibitor 3.1%, APE1 inh -0.2%, PGK inhibitor 2.3% and BLM inh -11.6%.
`O=C1Nc2ccc(I)cc2C1=Cc1cc(Br)c(O)c(Br)c1` gave FEN1 inhibitor 35.5µM*.
For COc1ccccc1NC(=O)Cn1c(O)c(N=NC(=O)c2ccccc2O)c2ccccc21 the results were FEN1 inhibitor inconclusive, APE1 inh -0.2%, PGK inhibitor -20.5%, RECQ1 helicase inactive and BLM inh 17.8µM*.
COc1cccc(OC)c1C(=O)OCC(=O)N1CC(C)CC(C)C1 (stereo not given) was read as FEN1 inhibitor -4.1%, APE1 inh 3.9% and PGK inhibitor -3.6%.
CC1=Nc2cc(C(=O)NC3CCCC3)ccc2Sc2ccc(Br)cc21 was read as FEN1 inhibitor -19.1%, PGK inhibitor 2.6% and BLM inh -12.6%.
[O-][n+]1c2ccccc2[n+]([O-])c2cc(O)ccc21 was read as FEN1 inhibitor inconclusive, APE1 inh 18.9µM*, PGK inhibitor inconclusive and BLM inh -29.9%.
For Cc1c2cc(O)c(=O)cc-2oc2cc(O)c(O)cc12 the results were FEN1 inhibitor inconclusive, APE1 inh 0.794µM*, PGK inhibitor inconclusive, RECQ1 helicase 10µM* and BLM inh 14.1µM*.
O=C(Nc1nc(-c2cccs2)c(-c2ccccc2)s1)c1ccco1 was read as FEN1 inhibitor -20.7%, APE1 inh inconclusive, PGK inhibitor -0.1%, RECQ1 helicase -4.5% and BLM inh -20.6%.
Oc1cc(O)c2c(c1)O[C@H](c1ccc(O)c(O)c1)[C@@H](O)C2 was read as FEN1 inhibitor 14.8%, APE1 inh 11.2µM*!, PGK inhibitor -7.2%, RECQ1 helicase inconclusive and BLM inh -2.5%.
Screening Cc1ccccc1NC(=O)CN1C(=O)S/C(=C\c2ccc(-c3cc(C(=O)O)ccc3C)o2)C1=O returned FEN1 inhibitor inconclusive, APE1 inh inconclusive, PGK inhibitor inconclusive, RECQ1 helicase inactive and BLM inh -6.7%.
`COc1ccc(CCNC(=O)CCCn2nc(C)c3sc4ccccc4c3c2=O)cc1OC` gave FEN1 inhibitor 44.7µM*, PGK inhibitor inactive and BLM inh 0.5%.
CCc1ccccc1NC(=O)c1noc2c1CC(C(C)(C)C)CC2 (stereo not given) was read as FEN1 inhibitor -18.5%, PGK inhibitor inactive and BLM inh -11.7%.
Screening C/C=C\C1=C(CO)C(=O)[C@@H]2OC2C1=O (stereo not given in full) returned APE1 inh 1.58µM*, RECQ1 helicase 3.55µM* and BLM inh -4.6%[12.4 µM].
For Cc1ccc(/C=C(\C#N)C(=O)Nc2ccc(Br)cc2)o1 the results were FEN1 inhibitor -8.0% and BLM inh 1.1%.
For CCCC[n+]1c(/C=C/c2c(OC)cc(OC)cc2OC)ccc2ccccc21 the results were FEN1 inhibitor 20µM*.
`Cc1cc(C)nc(SCC(=O)Nc2sc3c(c2C#N)CCC(C)C3)n1` (stereo not given) gave FEN1 inhibitor 4.6% and PGK inhibitor -12.4%.
`CCOc1ccc(C2=CSC3=NCCN23)cc1Cl` gave FEN1 inhibitor 4.5%, APE1 inh -9.0%, PGK inhibitor -4.9% and BLM inh -4.0%.
For Cc1cc(C)nc(SCc2ccc(C(=O)N/N=C3\CCCC(=O)C3)cc2)n1 the results were FEN1 inhibitor 6.4%, APE1 inh 19.6%, PGK inhibitor -11.1%, RECQ1 helicase 22.4µM* and BLM inh -7.6%.
Screening COc1ccc(N2CC(C(=O)Nc3nnc(SCC(=O)Nc4ccc(NC(C)=O)cc4)s3)CC2=O)cc1 (stereo not given) returned PGK inhibitor 1.3%.
CCN(CC)CCCC(C)Nc1cc(/C=C/c2ccccc2Cl)nc2cc(Cl)ccc12 (stereo not given) was read as FEN1 inhibitor -25.8% and BLM inh 88.6%.
`COc1cccc(OC)c1C(=O)NC(=S)Nc1ccc(S(=O)(=O)Nc2nccs2)cc1` gave FEN1 inhibitor -3.9%, APE1 inh 0.1%, PGK inhibitor 7.9%, RECQ1 helicase 5.8% and BLM inh -3.7%.
`Cc1nn(CCCC(=O)NCCc2ccc(Cl)cc2)c(=O)c2c1sc1ccccc12` gave FEN1 inhibitor 44.7µM*, PGK inhibitor -3.7% and BLM inh -4.8%.

Assay outcomes (PubChem)
